Screening data: PubChem BioAssay, National Center for Advancing Translational Sciences (NCATS)
A549 viability – Nrf2 qHTS screen for inhibitors: counterscreen for cytotoxicity; actives 0.16% (n = 390,000); A549 ARE-Fluc cells, CellTiter-Fluor viability, 18-24 h; Potency, µM (highest dose often 46 µM), inactives show top-dose activity change, negative = cytotoxicity, hits mostly inhibitors; note: potency is the fitted concentration of half-maximal effect; % is set by controls: 0 for no effect and ±100 for the full control effect
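A549 ARE_Fluc cells in 5% FBS OPTI-MEM were exposed to compounds in concentration-response for 18-24 h at 37 deg C. Viability was read by CellTiter-Fluor fluorescence (Ex 405/Em 525) after 30 min, before the luciferase read.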
miR-21 act – qHTS Assay for Modulators of miRNAs and/orActivators of miR-21; Potency, µM (top dose mostly 38.3 µM), for the others: at the top dose activity change, positive = activation, hits mostly activators; 340,000 tested, under 10 active; HeLa miR-21 FLuc reporter, luciferase, 48 h;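 note: % of control where 0% means no effect; miR-21 action dims this reporter so a rising signal means less miR-21 action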
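Compounds were titrated across several concentrations (up to approximately 40 uM) and incubated 48 hours with HeLa miR-21-FLuc reporter cells (miR-21 target sequence downstream of FLuc, endogenous miR-21). Readout was firefly luciferase luminescence after lytic detection reagent.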
TSG101-PTAP inh – qHTS Assay for Iinhibitors of HIV-1 Budding by Blocking the Interaction of PTAP/TSG101; AID 493005, 2010; Tumor susceptibility gene 101 protein (Homo sapiens), Q99816; 340,000 tested, under 10 active; Potency, µM (highest dose often 115 µM), for inactives: at the highest dose activity change, negative = inhibition, most hits filed as inhibitors; Fluorescence polarization, FITC-PTAP peptide / Tsg101 binding; active = well fitted inhibition curve with a large enough effect in the main read-out, with a control signal flat, not every such curve was filed as active; inconclusive = small, poorly fitted or top-dose-only effect, or effect the other way, or a change in a side signal; inactive = no such curve, though single readings can be large or run the other way; note: potency is the fitted concentration of half-maximal effect; % of control where 0% means no effect
Target sequence (Q99816 whole entry, looked up): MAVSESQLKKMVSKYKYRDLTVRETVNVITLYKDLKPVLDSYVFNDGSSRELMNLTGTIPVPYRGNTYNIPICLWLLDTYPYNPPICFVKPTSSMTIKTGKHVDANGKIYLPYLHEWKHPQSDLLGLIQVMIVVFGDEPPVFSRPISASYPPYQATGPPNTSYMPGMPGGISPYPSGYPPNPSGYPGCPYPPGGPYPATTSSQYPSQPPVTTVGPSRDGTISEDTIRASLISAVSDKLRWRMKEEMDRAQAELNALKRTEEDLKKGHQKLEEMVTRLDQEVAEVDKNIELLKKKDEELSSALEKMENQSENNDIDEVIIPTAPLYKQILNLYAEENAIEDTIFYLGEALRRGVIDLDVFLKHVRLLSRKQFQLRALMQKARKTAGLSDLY
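Fluorescence anisotropy tracks displacement of a FITC-tagged PTAP peptide (50 nM) from the Tsg101 binding domain (10 uM), following a 20 min room-temperature incubation at pH 7.5.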
Nrf2 inh – Nrf2 qHTS screen for inhibitors; A549 ARE-Fluc reporter, luciferase luminescence, 18-24 h; Potency, µM (series often up to 46 µM), for inactives: at the top dose activity change, negative = inhibition, hits mostly inhibitors; actives 2.1% (n = 360,000); AID 504444, 2011; note: potency is the fitted concentration of half-maximal effect; % is set by controls: 0 for no effect and ±100 for the full control effect; nearly all actives have a fitted effect of over 60% in size
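In this cell-based qHTS, ARE-driven firefly luciferase in A549 cells reports Nrf2 activity; the luminescent signal after BugLite lysis is the measured value, with a prior CellTiter-Fluor read for cell health.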
Nrf2 activator – qHTS of Nrf2 Activators | AREc32 ARE-luciferase reporter (MCF7-derived line), luminescence, 24 h | Potency, µM (doses to about 46.1 µM), for inactives: at the top dose activation, actives largely listed as activators | actives 0.31% (n = 410,000) | AID 624171, 2012; note: potency is the fitted concentration of half-maximal effect; % of control where 0% means no effect; nearly all actives have a fitted effect of over 65% in size
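Luciferase luminescence (Steady-Glo, 30 min at room temperature) served as the read-out of ARE activation in AREc32 cells treated with compounds for 24 hr at 37 deg C.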
GRP78 ERSR act – qHTS for Inducers of the Endoplasmic Reticulum Stress Response (ERSR) in Human Glioma: qHTS. U87-MG GRP78 promoter luciferase reporter, 16 h. Potency, µM, inactives show top-dose activation, most hits filed as activators. actives 0.02% (n = 420,000). AID 602332, 2012; note: potency is the fitted concentration of half-maximal effect; series mostly up to about 76 µM; % of control where 0% means no effect; nearly all actives have a fitted effect of over 35% in size
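ERSR induction read as luciferase luminescence (Bright-Glo, 10 min at room temperature) in stably transfected human U87-MG glioma cells exposed to compounds for 16 h, using GRP78 as sensor.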
An asterisk follows results filed as active; ? = inconclusive; . = not tested or not shown; [ ] = another dose, or the depositor's remark. This is a sample that favours compounds with a hit; in the whole collection about 2.1% have one here. Unless noted, calls come from the whole dose curve; as a rule, active = well fitted curve in the direction sought with a large enough effect; inconclusive = small, poorly fitted or top-dose-only effect, or another doubt; inactive = no such curve, though single readings can be large; an effect the other way counts as inactive or inconclusive.

SMILES	A549 viability	miR-21 act	TSG101-PTAP inh	Nrf2 inh	Nrf2 activator	GRP78 ERSR act
COc1cc2c(NC3CCN(C(C)C)CC3)nc(N3CCCN(C)CC3)nc2cc1OCCOCCN1CCCC1	.	.	.	.	.	-6%
Cc1ccccc1Cn1nc(C)c(NC(=O)c2cc(CC(C)C)on2)c1C	4%	10%	-1%	?	0%	-1%
COc1ccc(CS(=O)(=O)/C(Cl)=C(/Cl)C(=O)Nc2ccc(OC)nc2)cc1	21µM*	?	-1%	16µM*	?	-17%
Cc1ccc(NC(=O)CSc2ncnc3ccccc23)cc1S(=O)(=O)N1CCOCC1	-8%	8%	-3%	23µM*	15%	-3%
CN(C)c1ccc(/C=C/c2cc3ccccc3cn2)cc1	.	.	.	.	.	-3%
Cc1cccc(NCc2ccc(O)c3ncccc23)c1	-24%	18%	-8%	?	3%	-4%
Cc1ccc(C2=NN(C(=O)CCC(=O)O)C(c3cn(-c4ccccc4)nc3-c3ccc(C)cc3)C2)cc1 (configuration not stated)	?	-19%	-5%	-17%	-1%	-3%
O=C(Nc1cccc(S(=O)(=O)N2CCCCC2)c1)c1ccc(Cl)nc1	-7%	.	-2%	21µM*	0%	-6%
O=S(=O)(O)c1cc(O)c(N=Nc2ccc(O)cc2O)c2ccccc12	21µM*	.	-16%	?	5%	-8%
N#Cc1cccn1-c1nccc(-c2cccs2)n1	-1%	-31%	-6%	?	4.5µM*	3%
Oc1ccc(CNc2ccccc2)c2cccnc12	-14%	29%	-1%	5.2µM*	8%	-3%
O=C1CSC(=S)N1Cc1cccnc1	?	?	-2%	8%	8.9µM*	-14%
Cc1ccc(NC(=O)CSc2ccccc2)cc1S(=O)(=O)N1CCCCC1	-9%	.	-2%	23µM*	0%	0%
COc1ccc(S(=O)(=O)c2c(SC)nn(CC(=O)Nc3ccc(C)c(Cl)c3)c2N)cc1	?	?	.	23µM*	0%	-2%
CC(OC(=O)c1snc(C(=O)NC2CCCCC2)c1N)C(=O)NC(C)(C)C (configuration not stated)	-20%	18%	-4%	11µM*	0%	-3%
Cc1ccc(NC(=O)Cn2c(=O)cnc3ccccc32)cc1S(=O)(=O)N1CCCCC1	-18%	.	-2%	13µM*	0%	-4%
COc1ccc(C2Oc3ccccc3C(=O)N2Cc2ccccc2)cc1COc1ccc(NC(C)=O)cc1 (configuration not stated)	-10%	.	.	?	.	.
CCn1c(-c2ccccc2F)nc2cc(NC(C)=O)cc(C(=O)N3CCCC3c3nccs3)c21 (configuration not stated)	.	.	.	.	.	-5%
COc1ccc(C(=O)NCC2Cc3cc(C)cc(-c4nc5ccccc5s4)c3O2)c(OC)c1OC (configuration not stated)	.	.	.	.	.	-4%
Cc1ccc(S(=O)(=O)CCC(=O)Nc2nc(-c3ccccn3)cs2)cc1	-12%	.	-4%	21µM*	14µM*	-5%
COc1ccccc1/C=C/C(=O)c1ccccc1	7%	0%	-8%	?	?	?
CCCOC(=O)c1c(NC(=O)C(C)Sc2nc(-c3ccccc3)cc(C(F)(F)F)n2)sc(C(=O)N(C)C)c1C (configuration not stated)	-22%	29%	.	21µM*	3%	-2%
C/C=C(\CS(=O)(=O)c1ccccc1)S(=O)(=O)c1ccccc1	-18%	23%	-5%	6%	13µM*	-9%
CCC1C(=O)NCCN1Cc1ccc2c(c1)CN(Cc1cccc(OC)c1)CCO2 (configuration not stated)	.	.	.	.	.	-5%
CCOC(=O)C1Nc2ccccc2C2c3ccccc3CC12 (configuration not stated)	-8%	.	-2%	-11%	2%	2%
SMILES	A549 viability	miR-21 act	TSG101-PTAP inh	Nrf2 inh	Nrf2 activator	GRP78 ERSR act
Cc1cc(/C=C2\C=Cc3ccccc32)cc(C)c1[N+](=O)[O-]	.	.	.	.	.	3%
CCn1c(=O)c(C(=O)Nc2nc3ccccc3[nH]2)c(O)c2ccccc21	21µM*	0%	-2%	16µM*	8%	?
Cc1cc(C)cc(C(=O)NCC(=O)N2CCN(c3cccc(Cl)c3)CC2)c1	-20%	22%	-5%	21µM*	0%	-3%
CCN(C[C@H]1N[C@@](C)(C(=O)OC)[C@H]2C(=O)N(Cc3ccccc3)C(=O)[C@@H]12)C(=O)C1CCCCC1	3%	.	-2%	?	0%	-5%
O=C(CSCc1ccccc1)N1CCN(Cc2ccc3c(c2)OCO3)CC1	18%	-18%	-4%	16%	0%	0%
O=C(COCc1cc(-c2ccc(F)cc2)on1)Nc1cc(Cl)ccc1O	3%	8%	.	?	6.3µM*	1%
COc1cccc(CCNc2ncnc3sc(C(=O)N4CCOCC4)c(C)c23)c1	.	.	.	.	.	-3%
COc1ccc(OC)c(-c2c3cc(O)c(=O)cc-3oc3cc(O)c(O)cc23)c1	21µM*	22%	?	-54%	3%	0%
COc1cccc(C(=O)OC(C)C(=O)Nc2ccc3c(c2)OCO3)c1 (configuration not stated)	-15%	.	-3%	?	3%	6%
O=C(Nc1ccccc1)N1CCN(c2nc(-c3ccccc3)ns2)CC1	-14%	9%	-2%	23µM*	2%	4%
COc1ccc(NC(=O)c2cccc(N3C(=O)C4C5C=CC(C6CC56)C4C3=O)c2)c(OC)c1 (configuration not stated)	-7%	16%	-2%	?	0%	-4%
O=C(NN=Cc1c(O)ccc2ccccc12)c1ccncc1	?	.	?	26µM*	0%	-2%
O=C(/C=C/c1ccccc1)NC(=S)NNC(=O)c1cccnc1	1%	-13%	-8%	-1%	3%	-3%
Cc1cc(S(=O)(=O)N(Cc2ccc(C(C)C)cc2)CC2CCCO2)ccc1-n1cnnn1 (configuration not stated)	-10%	17%	-11%	23µM*	-1%	2%
COc1ccc(-c2csc3ncnc(N4CCN(c5ccccc5OC)CC4)c23)cc1	?	?	0%	23µM*	1%	-3%
CN(Cc1nccs1)c1ncnc2ccc(-c3ccc4c(c3)OCO4)cc12	1%	.	.	-16%	.	.
